# In the library only some 1.8% were active in any assay of this set; here they are far more common.
# IL1B NFkB inh: blocks IL-1B driven NFkB nuclear translocation in HUVEC cells | HUVEC IL-1B NFkB p65 nuclear translocation imaging | inhibition, % at 2 µM | 94,000 compounds, 0.43% hits;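 active = inhibition above about 30% together with a positive call from visual inspection of the well image, limit read from the data; inconclusive = inhibition above a set limit but visual check negative; inactive = inhibition not above a set limit, visual check negative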;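 note: nuclear over cytoplasmic p65 intensity ratio measured by imaging; 0% = IL-1B stimulated DMSO wells and 100% = unstimulated DMSO wells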
# VCAM1 TNFa inh: reduces TNF alpha induced VCAM1 expression in HUVEC | 95,000 compounds, 0.48% hits | inhibition, % at 2 µM | HUVEC TNFa-induced VCAM-1 immunofluorescence, high-content imaging;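 active = inhibition above the batch mean plus 3 SD, with images confirmed as a hit by eye, cut at about 37% in these data; inconclusive = inhibition above that limit but hit not confirmed in images; inactive = inhibition not above that limit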;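 note: 0% = TNF-stimulated DMSO wells and 100% = unstimulated control wells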
# IL1B NFkB pot: enhances IL-1B driven NFkB nuclear translocation; HUVEC IL-1B NFkB p65 nuclear translocation imaging; activation, % at 2 µM; 94,000 compounds, 0.3% hits;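 active = activation above 40%, about the mean plus 3 SD, also judged a hit on visual image review; inconclusive = activation above 40% but not a hit on visual review; inactive = activation not above 40% and no visual hit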;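 note: percent activation is computed from the nuclear over cytoplasmic p65 intensity ratio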
# IL1B cytotox: HUVEC cytotoxicity counter-screen, IL-1B stimulated | HUVEC cell count loss, Hoechst imaging | cell count reduction, % at 2 µM | 94,000 compounds, 0.41% hits | AID 845;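 active = cell count reduction more than 3 SD above the screen-wide mean, cut at about 70% in these data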;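 note: normalized per plate to untreated control cells as the no-loss baseline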
# TNFa cytotox: HUVEC cytotoxicity counter-screen, TNF alpha stimulated. cell count reduction, % at 2 µM. AID 848. HUVEC TNFalpha-stimulated, Hoechst cell count, imaging. 93,000 compounds, 0.17% hits;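 active = cell count reduction exceeding the screen mean by over 5 SD, scaled to untreated wells per plate, cut at about 78% in these data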;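 note: cells counted after 24 h of TNF alpha exposure following the 1 h pretreatment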
# E-sel TNF inh: TNF alpha driven E-selectin expression inhibition | HUVEC TNFa-induced E-selectin immunofluorescence, high content | inhibition, % at 2 µM | 120,000 compounds, 0.71% hits;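 active = inhibition above the batch mean plus 3 SD, and confirmed as a hit on visual image review, cut at about 43% in these data; inconclusive = passes the inhibition cutoff but fails visual image review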;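 note: 0% = TNF-stimulated DMSO wells and 100% = unstimulated control wells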
# * hit, by the source's call; ? = inconclusive; / = no result given.
SMILES,IL1B NFkB inh,VCAM1 TNFa inh,IL1B NFkB pot,IL1B cytotox,TNFa cytotox,E-sel TNF inh
CN(C)S(=O)(=O)c1cc(NC(=O)CSc2nn(-c3ccc(Cl)cc3)c(=S)s2)ccc1Cl,/,/,/,/,/,71.7*
Clc1ccc(Nc2ccc(-n3ccnc3)nn2)cc1Cl,2.4,16.9,-2.4,-25.6,-20.8,65.0*
O=C(CCN1CCCCC1)NCC1OCCc2ccccc21 (centres undefined),-21.3,-2.9,21.3,-41.9,-27.0,1.6
COc1ccc(CNCC(O)COCc2cccs2)cc1 (centres undefined),/,/,/,/,/,-5.4
Fc1ccc(CNc2nc(-c3ccccc3)nc3ccccc23)cc1,/,/,/,/,/,99.8*
CC(C)(C)c1ccc(NC(=O)COC(=O)C2(C)CC2(Cl)Cl)cc1 (centres undefined),/,/,/,/,/,-14.5
CCN(CC)c1ccc2c(c1)OC(N)=C(C#N)C2c1cccnc1 (centres undefined),-5.5,39.1*,5.5,62.9,51.4,/
COc1ccc(/C=C/C(=O)c2ccc(NC(=O)c3cccs3)cc2)cc1OC,2.9,9.9,-2.9,-31.5,-10.3,17.1
O=C(c1sc2ccccc2c1Cl)N(Cc1ccccc1)C1CCS(=O)(=O)C1 (centres undefined),65.7*,-6.8,-65.7,9.9,-2.8,3.1
Cc1ccc2c(C)ccc(O)c2n1,1.1,6.3,-1.1,76.1*,-18.1,-51.1
COC(=O)c1cc2sc(Cl)cc2n1CC(=O)Nc1cccc(SC)c1,-9.6,-6.5,9.6,28.8,12.5,65.2*
COc1ccc(CC(=O)Nc2cccc(S(=O)(=O)N3CCCCCC3)c2)cc1OC,/,/,/,/,/,-1.5
COc1ccc(C(=O)NCC(C)C)c(OC)c1,-9.7,-4.6,9.7,-19.4,-12.3,91.1*
COc1ccc(OC)c(NC(=O)CSc2ncnc3c2cnn3-c2ccccc2Cl)c1,1.1,-8.8,-1.1,-40.5,/,-18.9
CN(C)S(=O)(=O)N1CCN(S(=O)(=O)N(C)C)CC1,-14.2,-0.3,14.2,3.2,14.8,-11.4
Cc1ccc2nc(NC(=O)CN(C)S(=O)(=O)c3ccc(Br)s3)sc2c1,37.6*,2.8,-37.6,28.6,-4.7,-0.6
CCOc1ccc(NC(=O)COC(=O)C23CC4CC(CC(C4)C2)C3)c([N+](=O)[O-])c1,/,/,/,/,/,94.8*
CCCOc1ccc([N+](=O)[O-])cc1C1NC(=S)NC(c2ccccc2)=C1C(=O)OCC (centres undefined),-10.2,24.6,10.2,-0.3,26.5,70.4*
COc1ccc(CN(C(=S)Nc2ccccc2)C2CC(=O)N(c3ccc(Cl)cc3)C2=O)cc1 (centres undefined),-12.0,8.0,12.0,-36.4,-11.4,-2.7
COc1ccc(OC)c(CNCCNC(=O)c2ccco2)c1,2.3,-20.0,-2.3,-11.3,-18.4,-13.6
CCCNC(=O)c1ccc(OC)cc1OC,-1.5,14.1,1.5,4.8,21.2,1.8
Cc1noc(NC(=O)c2ccccc2Cl)c1C#N,-1.4,5.6,1.4,-11.9,-1.2,17.4
CCOC(=O)C1CCN(C(=O)c2ccc(Cl)c(Cl)c2)CC1,99.0*,5.0,-99.0,93.5*,-10.1,-39.2
COc1ccc(OC)c(N(CC(=O)Nc2cccnc2)S(=O)(=O)c2ccc(C)cc2)c1,59.5*,24.6,-59.5,2.4,-44.3,-3.9
O=c1cc(CO)oc(CN2CCN(c3ccccc3)CC2)c1O,-13.2,15.5,13.2,-26.4,86.1*,1.6
SMILES,IL1B NFkB inh,VCAM1 TNFa inh,IL1B NFkB pot,IL1B cytotox,TNFa cytotox,E-sel TNF inh
CCOCc1cn(CC(=O)c2ccc(Cl)cc2)c(C)nc1=N,5.2,-1.6,-5.2,81.4*,-1.7,30.5
O=C(Nc1ccccc1)N(CCc1ccncc1)C1CCCCC1,-10.5,1.5,10.5,-1.1,-13.2,97.7*
N#CC1=C(SCc2ccccc2)NC2=C(C(=O)CCC2)C1c1ccc2c(c1)OCO2 (centres undefined),13.6,12.8,-13.6,-1.1,-3.6,/
O=C(Oc1csc(=S)n1C(=O)c1ccccc1)c1ccccc1,22.5,98.4*,-22.5,15.7,85.6*,-2.1
C#CC(=O)N(c1ccc(OC)cc1OC)C(C(=O)NC1CCCC1)c1cccs1 (centres undefined),/,/,/,/,/,30.7
O=C(NC1(C(F)(F)F)C(=O)Nc2c1c(=O)[nH]c(=O)n2Cc1ccccc1)c1ccc(Cl)cc1 (centres undefined),31.9*,-2.7,-31.9,-14.3,-32.2,-5.5
Cc1nc(/C=C/c2ccccc2)[nH]c(=O)c1-c1ccccc1,/,/,/,/,/,-18.9
C=CCc1cc(Cl)ccc1OCCCNC(C)C,/,/,/,/,/,-9.4
CCOC(=O)N1CCN(C(=O)C2CCN(S(=O)(=O)c3cc(OC)ccc3OC)CC2)CC1,/,/,/,/,/,71.9*
CCOC(=O)CCc1c(C)nc(-n2[nH]c(C)c(CCO)c2=O)[nH]c1=O,/,/,/,/,/,1.6
NC(=O)c1ccc(C(F)(F)F)n(Cc2cccc(Cl)c2)c1=O,4.3,13.2,-4.3,-124.5,-10.4,-14.4
COCCn1c(SCC(=O)N2CCCCC2)nc2ccccc2c1=O,-7.4,-16.2,7.4,-9.5,-4.8,95.7*
O=C(Nc1cc(=O)[nH]c2ncnn12)c1ccccc1,-9.1,3.2,9.1,11.9,-5.8,-6.3
Cc1ccc(NC(=O)COC(=O)CCC(=O)c2cccs2)cc1S(=O)(=O)N1CCOCC1,-48.0,18.6,48.0*,-18.3,-13.4,16.4
CCCn1c(NCc2ccccn2)nc2ccccc21,95.8*,15.3,-95.8,92.2*,-5.9,0.9
Cc1ccc2nc(NC(=O)CNS(=O)(=O)c3ccc(Br)s3)sc2c1,5.2,0.1,-5.2,-14.6,-12.0,/
COc1cc(CNCc2ccco2)ccc1OCc1ccccc1,10.1,-4.6,-10.1,-0.5,-5.9,57.1*
Cc1ccc(Nc2nnc(SCC(=O)Nc3ccc(S(=O)(=O)N4CCOCC4)cc3)s2)cc1,34.2*,17.1,-34.2,83.7*,-0.4,16.8
O=C(Nc1cc2ccccc2oc1=O)c1ccccc1,/,/,/,/,/,72.1*
Cn1c(CNC2CCCCC2)c(C#N)c2ccccc21,1.0,16.4,-1.0,-1.8,-3.3,-11.9
CCc1c(C)c(C#N)c2nc3ccccc3n2c1-n1nc(C)cc1C,/,/,/,/,/,20.8
CCC(Sc1nc(N)cc(=O)[nH]1)C(=O)NC(C(=O)OC)c1ccccc1 (centres undefined),-11.6,14.5,11.6,10.7,11.8,15.0
CCCn1nnnc1NC(=O)c1cc(Cl)ccc1Cl,/,/,/,/,/,4.6
CCCC(=O)NC(=S)Nc1ccccc1F,3.4,16.6,-3.4,-5.2,-15.5,-11.5
COc1ccc(-c2nc3ccccc3s2)cc1O,-22.4,-37.3,22.4,0.0,-34.9,-16.7
O=C(COc1ccc(/C=N/NC(=O)c2ccccc2)cc1)Nc1ccc([N+](=O)[O-])cc1,0.6,-1.7,-0.6,-5.1,-13.0,5.2
COc1cc(C(=O)OCC2CC(c3ccccc3)=NO2)cc(OC)c1OC (centres undefined),/,/,/,/,/,-4.5

# Screening data deposited in PubChem by Columbia University Molecular Screening Center.
